Source: PubChem BioAssay (Tox21)
Results filed as inconclusive are left out. Activity calls are given as the source filed them. Unless noted, calls follow the shape of the dose curve; as a rule, active = well fitted curve in the direction sought with a large enough effect in the repeat runs; inconclusive = weak or mixed curves; inactive = no such curve, though single readings can be large; an effect the other way counts as inactive or inconclusive.

Columns and labels:
[1] = qHTS assay to identify small molecule agonists of the vitamin D receptor (VDR) signaling pathway - cell viability counter screen (AID 743224); also: % is scaled to controls: 0 for no effect and ±100 for the full control effect; nearly all actives have a fitted effect of over 50% in size
Summary of the method: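 CellTiter-Glo viability readout on VDR-bla cells, measured after 16 h of compound treatment at 37C in the same wells.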

[2] = qHTS assay to identify small molecule antagonists of the vitamin D receptor (VDR) signaling pathway - cell viability counter screen (AID 743225); also: % is scaled to controls: 0 for no effect and ±100 for the full control effect; nearly all actives have a fitted effect of over 50% in size
Summary of the method: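 Cytotoxicity toward the VDR-bla HEK 293T line was scored by ATP-based CellTiter-Glo luminescence, read in the wells already used for the beta-lactamase readout after 16 h compound treatment under 3 nM 1-alpha,25-dihydroxyvitamin D3 stimulation.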

[3] = qHTS assay to identify small molecule agonists of the NFkB signaling pathway (AID 1159509; active = well fitted curve in the direction sought with a large enough effect in the signal ratio in the repeat runs, not every such curve was filed as active; the % refers to the signal ratio; also: % is scaled to controls: 0 for no effect and ±100 for the full control effect)
Summary of the method: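 Pathway activation was measured in ME-180 cells stably expressing beta-lactamase under NF-kB response element control. Substrate cleavage was read as the 460/530 nm emission shift after 5 hr compound incubation.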

[4] = qHTS assay to identify small molecule agonists of the NFkB signaling pathway - cell viability counter screen (AID 1159515; calls by dose curve; also: % is scaled to controls: 0 for no effect and ±100 for the full control effect; nearly all actives have a fitted effect of over 55% in size)
Summary of the method: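 Tox21 library compounds were tested for cytotoxicity against NFkB-bla ME-180 cells during a 5 hr exposure at 37 C. CellTiter-Glo luminescence served as the viability read-out.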

[5] = qHTS assay to identify small molecule agonists of the endoplasmic reticulum stress response signaling pathway (AID 1159516; active = well fitted activation curve with a large enough effect in the signal ratio in the repeat runs, not every such curve was filed as active; the % refers to the signal ratio; also: % is scaled to controls: 0 for no effect and ±100 for the full control effect)
Summary of the method: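 Fluorescence at 460 and 530 nm (405 nm excitation) reports beta-lactamase from an ER stress response element in HeLa cells treated 5 hr at 37 C.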

[6] = qHTS assay to identify small molecule agonists of the endoplasmic reticulum stress response signaling pathway - cell viability counter screen (AID 1159517; calls by dose curve; also: % is scaled to controls: 0 for no effect and ±100 for the full control effect; nearly all actives have a fitted effect of over 50% in size)
Summary of the method: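 Cpd-treated ESRE-bla HeLa (5 hr, 37 C) → LiveBLAzer 2 hr RT → CellTiter-Glo 30 min RT → luminescence.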

[7] = qHTS assay to identify small molecule antagonists of the retinoid-related orphan receptor gamma (ROR-gamma) signaling pathway - cell viability counter screen (AID 1159520); also: % is scaled to controls: 0 for no effect and ±100 for the full control effect; nearly all actives have a fitted effect of over 50% in size
Summary of the method: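 Tet-on ROR gamma CHO cells (1,000/well) were plated 4 hr, given compounds in DMSO for 2 hr at 37 C, then induced with 1 uM final doxycycline for 16 hr. Viability was read as ATP by CellTiter-Glo luminescence after 30 min.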

[8] = target: Nuclear receptor ROR-gamma (Homo sapiens) (UniProt P51449); assay: qHTS assay to identify small molecule antagonists of the retinoid-related orphan receptor gamma (ROR-gamma) signaling pathway (AID 1159521)
Summary of the method: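 Readout: ONE-Glo luciferase luminescence, 30 min at room temperature. System: Tet-on RORγ CHO, RORE-LUC. Sequence: compound 2 h, doxycycline 1 uM final, 16 h at 37 C.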

[9] = qHTS assay to identify small molecule agonists of the AP-1 signaling pathway - cell viability counter screen (AID 1159525; calls by dose curve; also: nearly all actives have a fitted effect of over 55% in size)
Summary of the method: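 Each titration point was normalised to DMSO and tetra n-octyl ammonium bromide controls. The read was Cell Titer Glo luminescence after 30 min at RT, following 5 h compound exposure of ME-180 AP-1-bla cells at 37 °C.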

[10] = qHTS assay to identify small molecule agonists of the AP-1 signaling pathway (AID 1159526; calls by dose curve; also: % is scaled to controls: 0 for no effect and ±100 for the full control effect)
[11] = target: Retinoic acid receptor RXR-alpha (Homo sapiens) (UniProt P19793); assay: qHTS assay to identify small molecule agonists of the RXR signaling pathway (AID 1159527; calls by dose curve; also: % is scaled to controls: 0 for no effect and ±100 for the full control effect; nearly all actives have a fitted effect of over 35% in size)
Sequence of Retinoic acid receptor RXR-alpha (Homo sapiens) (P19793 whole entry, looked up): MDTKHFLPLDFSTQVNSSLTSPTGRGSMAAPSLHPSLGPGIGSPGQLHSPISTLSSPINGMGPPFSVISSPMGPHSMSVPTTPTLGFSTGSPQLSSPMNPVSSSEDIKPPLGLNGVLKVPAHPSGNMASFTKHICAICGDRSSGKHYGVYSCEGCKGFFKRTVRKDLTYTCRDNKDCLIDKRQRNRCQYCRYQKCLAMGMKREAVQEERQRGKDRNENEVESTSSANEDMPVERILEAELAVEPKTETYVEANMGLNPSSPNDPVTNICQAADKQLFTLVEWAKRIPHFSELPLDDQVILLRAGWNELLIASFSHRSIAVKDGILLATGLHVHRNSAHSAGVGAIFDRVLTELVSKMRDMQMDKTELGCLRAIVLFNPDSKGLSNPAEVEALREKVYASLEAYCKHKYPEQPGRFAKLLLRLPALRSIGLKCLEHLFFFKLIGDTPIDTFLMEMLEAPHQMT
Summary of the method: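 Reporter activation is measured as beta-lactamase activity via FRET substrate cleavage (emission 460/530 nm) in HEK 293T cells expressing an RXR-alpha-driven bla construct, following 16 hr compound exposure at 37 C.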

[12] = qHTS assay to identify small molecule agonists of the RXR signaling pathway - cell viability counter screen (AID 1159529)
Summary of the method: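 Tox21 10K compounds were tested for cytotoxicity against GeneBLAzer RXR-alpha HEK 293T cells grown in 2% charcoal-stripped FBS. Exposure lasted 16 hr at 37 C, 5% CO2; viability read by CellTiter-Glo luminescence.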

[13] = qHTS assay to identify small molecule antagonists of the retinoid acid receptor (RAR) signaling pathway - cell viability counter screen (AID 1159551); also: % is scaled to controls: 0 for no effect and ±100 for the full control effect; nearly all actives have a fitted effect of over 35% in size
Summary of the method: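 In this counter screen, the RARE-luciferase line C3RL4 was exposed for 6 h at 37 C and 5% CO2 to compounds with retinol at 1 uM final. Cellular ATP, read by luminescence, served as the viability measure.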

[14] = qHTS assay to identify small molecule antagonists of the retinoic acid receptor (RAR) signaling pathway (AID 1159552; also: nearly all actives have a fitted effect of over 50% in size; also: potency is read from the fitted curve at half-maximal effect)
Summary of the method: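 Overnight-plated C3RL4 reporter cells get compound, then retinol to 1 uM final; plates sit 6 hr at 37 C, 5% CO2. A luciferase reagent is added and light output recorded after 30 min at room temperature.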

[15] = qHTS assay to identify small molecule agonists of the retinoic acid receptor (RAR) signaling pathway (AID 1159553); conditions: C3RL4 RARE luciferase reporter, agonist, 6 h; activation: at 73.3 µM (top of the series); also: % is scaled to controls: 0 for no effect and ±100 for the full control effect
Summary of the method: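 In this cell-based screen, 1,000 C3RL4 cells per well were cultured overnight, dosed with test chemicals in DMSO for 6 hr, and assessed for RARE luciferase luminescence.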

[16] = qHTS assay to identify small molecule antagonists of the estrogen related receptor (ERR) signaling pathway from Tox21 library - cell viability counter screen (AID 1224834); also: % is scaled to controls: 0 for no effect and ±100 for the full control effect; nearly all actives have a fitted effect of over 30% in size
Summary of the method: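 Counter screen run in ERR cells (2,000 cells/well): cells pre-incubated 6 h, then treated with compounds for 17.5 h at 37 C. Fluorescence was read 30 min after CellTiter-Fluor addition.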

[17] = target: Luciferin 4-monooxygenase (Photinus pyralis) (UniProt P08659); assay: qHTS assay to identify small molecule inhibitors of firefly luciferase (AID 1224835); also: % is scaled to controls: 0 for no effect and ±100 for the full control effect; nearly all actives have a fitted effect of over 25% in size
Sequence of Luciferin 4-monooxygenase (Photinus pyralis) (P08659 whole entry, looked up): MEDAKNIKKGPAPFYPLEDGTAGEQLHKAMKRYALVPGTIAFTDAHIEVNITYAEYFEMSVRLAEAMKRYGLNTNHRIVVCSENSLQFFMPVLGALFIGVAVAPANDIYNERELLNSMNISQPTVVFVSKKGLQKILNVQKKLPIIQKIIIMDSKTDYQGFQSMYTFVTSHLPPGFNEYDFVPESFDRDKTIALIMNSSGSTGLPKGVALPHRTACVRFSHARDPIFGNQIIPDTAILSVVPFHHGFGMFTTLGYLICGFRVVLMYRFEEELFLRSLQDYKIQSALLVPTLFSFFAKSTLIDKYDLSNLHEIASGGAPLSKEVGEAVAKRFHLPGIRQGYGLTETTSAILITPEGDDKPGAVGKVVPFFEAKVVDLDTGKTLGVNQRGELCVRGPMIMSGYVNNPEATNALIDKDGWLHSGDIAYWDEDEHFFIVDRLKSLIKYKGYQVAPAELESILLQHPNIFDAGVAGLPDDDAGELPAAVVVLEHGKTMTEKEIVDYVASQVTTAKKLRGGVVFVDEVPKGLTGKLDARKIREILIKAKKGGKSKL
Summary of the method: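 Quantitative HTS format; KM concentrations of both substrates. Purified P. pyralis FLuc activity quantified from luminescence images.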

[18] = qHTS assay to identify small molecule agonists of the constitutive androstane receptor (CAR) signaling pathway - cell viability counter screen (AID 1224836); also: % is scaled to controls: 0 for no effect and ±100 for the full control effect; nearly all actives have a fitted effect of over 45% in size
Summary of the method: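 Fluorescence from CellTiter-Fluor indicates live cells after 23 h exposure. The human hepatoma line expresses hCAR and a CYP2B6-2.2kb reporter. Incubation medium contains 0.75 uM PK11195 (final).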

[19] = qHTS assay to identify small molecule antagonists of the constitutive androstane receptor (CAR) signaling pathway - cell viability counter screen (AID 1224837); also: % is scaled to controls: 0 for no effect and ±100 for the full control effect; nearly all actives have a fitted effect of over 45% in size
Summary of the method: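 CITCO at 50 nM final was added alongside compounds (15 concentrations) to double-stable hCAR/CYP2B6-2.2kb HepG2 cells. Following 23 hr at 37 C, cell viability was quantified by CellTiter-Fluor fluorescence intensity.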

[20] = target: Nuclear receptor subfamily 1 group I member 3 (Homo sapiens) (UniProt Q14994); assay: qHTS assay to identify small molecule antagonists of the constitutive androstane receptor (CAR) signaling pathway (AID 1224838); also: % is scaled to controls: 0 for no effect and ±100 for the full control effect; nearly all actives have a fitted effect of over 40% in size
Sequence of Nuclear receptor subfamily 1 group I member 3 (Homo sapiens) (Q14994 whole entry, looked up): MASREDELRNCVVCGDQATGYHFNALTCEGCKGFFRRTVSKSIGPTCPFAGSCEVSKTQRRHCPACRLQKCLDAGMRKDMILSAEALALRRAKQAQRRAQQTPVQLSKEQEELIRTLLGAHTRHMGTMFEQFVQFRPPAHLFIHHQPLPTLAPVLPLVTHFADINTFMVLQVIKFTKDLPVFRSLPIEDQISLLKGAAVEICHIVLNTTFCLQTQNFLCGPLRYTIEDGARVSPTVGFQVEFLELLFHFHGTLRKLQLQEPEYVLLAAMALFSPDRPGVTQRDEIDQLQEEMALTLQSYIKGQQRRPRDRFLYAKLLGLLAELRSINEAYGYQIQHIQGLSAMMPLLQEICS
Summary of the method: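 Inhibition of CITCO-driven (50 nM final) CYP2B6 reporter expression is measured in HepG2 cells stably carrying hCAR. Fifteen compound concentrations are applied for 24 h at 37 C, followed by luciferase luminescence.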

CCCOC(=O)CCCCC(=O)OCCC
inactive: outcome [1] | outcome [2] | outcome [3] | outcome [4] | outcome [5] | outcome [6] | outcome [7] | outcome [8] | outcome [9] | outcome [10] | Potency [11] | outcome [12] | outcome [13] | Potency [14] | Potency [15] | Potency [16] | Potency [17] | outcome [18] | Potency [19]

BrC/C=C/CBr
inactive: outcome [1] | outcome [2] | outcome [3] | outcome [4] | outcome [5] | outcome [6] | activity, negative = cytotoxicity [7] -4.58% [at 19 µM] | activity change, negative = inhibition [8] -16.8% [at 19 µM] | viability change, negative = cytotoxic [9] 1.78% [at 15.8 µM] | activation [10] -6.33% [at 15.8 µM] | activation [11] 4.67% [at 15.8 µM] | activity change, negative = cytotoxicity [12] -1.93% [at 15.8 µM] | activity change, negative = cytotoxicity [13] 3.13% [at 19 µM] | activity, negative = inhibition [14] 22.9% [at 19 µM] | Potency [15] | viability change, negative = cytotoxic [16] 0.661% [at 19 µM] | activity change, negative = inhibition [17] 0.329% [at 23.6 µM] | viability change, negative = cytotoxic [18] 0.935% [at 19 µM] | activity change, negative = cytotoxicity [19] -2.33% [at 19 µM]

C=C[C@@H](C)CCC=C(C)C
inactive: outcome [1] | outcome [3] | outcome [4] | outcome [5] | outcome [6] | outcome [7] | outcome [8] | outcome [9] | outcome [10] | Potency [11] | outcome [12] | outcome [13] | Potency [14] | Potency [15] | Potency [16] | Potency [17] | outcome [18] | Potency [19]

Cc1nc2n(c(=O)c1CCN1CCC(C(=O)c3ccc(F)cc3)CC1)CCS2
inactive: outcome [2] | outcome [3] | outcome [4] | outcome [5] | outcome [6] | outcome [7] | outcome [8] | outcome [9] | outcome [10] | Potency [11] | outcome [12] | outcome [13] | Potency [14] | Potency [15] | Potency [16] | Potency [17] | outcome [18] | Potency [19]

CC(=O)OC(C)(C)Cc1ccccc1
inactive: outcome [1] | outcome [2] | outcome [3] | outcome [4] | outcome [5] | outcome [6] | outcome [7] | outcome [8] | outcome [9] | outcome [10] | Potency [11] | outcome [12] | outcome [13] | Potency [14] | Potency [15] | Potency [16] | Potency [17] | outcome [18] | Potency [19]

C=CCCCCCCCCCCC
inactive: activity change, negative = cytotoxicity [1] -9.89% [at 5.95 µM] | viability change, negative = cytotoxic [2] 5.49% [at 6.95 µM] | activation [3] 0.0657% [at 6.95 µM] | activity, negative = cytotoxic [4] -9.69% [at 6.95 µM] | activation [5] -5.43% [at 6.95 µM] | activity change, negative = cytotoxicity [6] -0.545% [at 6.95 µM] | activity, negative = cytotoxicity [7] 3.91% [at 8.39 µM] | activity change, negative = inhibition [8] -1.42% [at 8.39 µM] | viability change, negative = cytotoxic [9] 9.65% [at 6.97 µM] | activation [10] -2.43% [at 6.97 µM] | activation [11] 6.32% [at 6.98 µM] | activity change, negative = cytotoxicity [12] 0.762% [at 6.97 µM] | activity change, negative = cytotoxicity [13] 5.5% [at 8.39 µM] | activity, negative = inhibition [14] 18.9% [at 8.39 µM] | activation [15] 0.0107% [at 8.36 µM] | viability change, negative = cytotoxic [16] 0.22% [at 8.39 µM] | activity change, negative = inhibition [17] 6.44% [at 10.5 µM] | viability change, negative = cytotoxic [18] -0.862% [at 8.39 µM] | activity change, negative = cytotoxicity [19] 6.96% [at 8.39 µM]

C=CCOc1c(Br)cc(Br)cc1Br
inactive: outcome [1] | outcome [2] | outcome [3] | outcome [4] | outcome [5] | outcome [6] | outcome [7] | outcome [8] | outcome [9] | outcome [10] | Potency [11] | outcome [12] | outcome [13] | Potency [14] | Potency [15] | Potency [16] | Potency [17] | outcome [18] | Potency [19] | Potency [20]

CCc1nccnc1C
inactive: outcome [1] | outcome [2] | outcome [3] | outcome [4] | outcome [5] | outcome [6] | outcome [7] | outcome [8] | outcome [9] | outcome [10] | Potency [11] | outcome [12] | outcome [13] | Potency [14] | Potency [15] | Potency [16] | Potency [17] | outcome [18] | Potency [19]

COc1cc2c3cc1Oc1cc(ccc1O)C[C@@H]1c4c(cc(OC)c(O)c4Oc4ccc(cc4)C[C@@H]3N(C)CC2)CC[N+]1(C)C
inactive: outcome [2] | outcome [3] | outcome [4] | outcome [5] | outcome [6] | outcome [7] | outcome [8] | outcome [9] | outcome [10] | Potency [11] | outcome [12] | outcome [13] | Potency [14] | Potency [15] | Potency [16] | Potency [17] | outcome [18] | Potency [19]

CC1=CC[C@H](CC=O)C1(C)C
inactive: outcome [2] | outcome [3] | outcome [4] | outcome [5] | outcome [6] | outcome [7] | outcome [8] | outcome [9] | outcome [10] | Potency [11] | outcome [12] | outcome [13] | Potency [14] | Potency [15] | Potency [16] | Potency [17] | outcome [18] | Potency [19]

CNCc1ccccc1
active: Potency [14] 106 nM
inactive: outcome [1] | outcome [2] | outcome [3] | outcome [4] | outcome [5] | outcome [6] | outcome [7] | outcome [8] | outcome [9] | outcome [10] | Potency [11] | outcome [12] | outcome [13] | Potency [15] | Potency [16] | Potency [17] | outcome [18] | Potency [19]

CN=C(NC#N)NCCSCc1csc(N=C(N)N)n1
inactive: outcome [2] | outcome [3] | outcome [4] | outcome [5] | outcome [6] | outcome [7] | outcome [8] | outcome [9] | outcome [10] | Potency [11] | outcome [12] | outcome [13] | Potency [14] | Potency [15] | Potency [16] | Potency [17] | outcome [18] | Potency [19]

CCCCCN(CCCOC)C(=O)C(CCC(=O)O)NC(=O)c1ccc(Cl)c(Cl)c1 (stereo not drawn)
inactive: outcome [1] | outcome [2] | outcome [3] | outcome [4] | outcome [5] | outcome [6] | outcome [7] | outcome [8] | outcome [9] | outcome [10] | Potency [11] | outcome [12] | outcome [13] | Potency [14] | Potency [15] | Potency [16] | Potency [17] | outcome [18] | Potency [19]
